# The supplement of paper PMC11732987, “Enantioselective OTUD7B fragment discovery through chemoproteomics screening and high-throughput optimisation” (Communications Chemistry, 2025)
# Values without a mark were called inactive.
# Assays:
# Assay in all cases: log2 ratio of Biotin-Ahx-Ub-VS probe labelling (fragment/DMSO); higher = less target engagement (more negative = stronger competition), active = hit call of the paper (q ≤ 0.05, log2 ratio ≤ -1)
# Details in all cases: compound concentration: 200 uM; treatment time: 3 h
# [1] = target: T1, USP42 (UniProt Q9H9J4)
# T1 sequence (whole entry): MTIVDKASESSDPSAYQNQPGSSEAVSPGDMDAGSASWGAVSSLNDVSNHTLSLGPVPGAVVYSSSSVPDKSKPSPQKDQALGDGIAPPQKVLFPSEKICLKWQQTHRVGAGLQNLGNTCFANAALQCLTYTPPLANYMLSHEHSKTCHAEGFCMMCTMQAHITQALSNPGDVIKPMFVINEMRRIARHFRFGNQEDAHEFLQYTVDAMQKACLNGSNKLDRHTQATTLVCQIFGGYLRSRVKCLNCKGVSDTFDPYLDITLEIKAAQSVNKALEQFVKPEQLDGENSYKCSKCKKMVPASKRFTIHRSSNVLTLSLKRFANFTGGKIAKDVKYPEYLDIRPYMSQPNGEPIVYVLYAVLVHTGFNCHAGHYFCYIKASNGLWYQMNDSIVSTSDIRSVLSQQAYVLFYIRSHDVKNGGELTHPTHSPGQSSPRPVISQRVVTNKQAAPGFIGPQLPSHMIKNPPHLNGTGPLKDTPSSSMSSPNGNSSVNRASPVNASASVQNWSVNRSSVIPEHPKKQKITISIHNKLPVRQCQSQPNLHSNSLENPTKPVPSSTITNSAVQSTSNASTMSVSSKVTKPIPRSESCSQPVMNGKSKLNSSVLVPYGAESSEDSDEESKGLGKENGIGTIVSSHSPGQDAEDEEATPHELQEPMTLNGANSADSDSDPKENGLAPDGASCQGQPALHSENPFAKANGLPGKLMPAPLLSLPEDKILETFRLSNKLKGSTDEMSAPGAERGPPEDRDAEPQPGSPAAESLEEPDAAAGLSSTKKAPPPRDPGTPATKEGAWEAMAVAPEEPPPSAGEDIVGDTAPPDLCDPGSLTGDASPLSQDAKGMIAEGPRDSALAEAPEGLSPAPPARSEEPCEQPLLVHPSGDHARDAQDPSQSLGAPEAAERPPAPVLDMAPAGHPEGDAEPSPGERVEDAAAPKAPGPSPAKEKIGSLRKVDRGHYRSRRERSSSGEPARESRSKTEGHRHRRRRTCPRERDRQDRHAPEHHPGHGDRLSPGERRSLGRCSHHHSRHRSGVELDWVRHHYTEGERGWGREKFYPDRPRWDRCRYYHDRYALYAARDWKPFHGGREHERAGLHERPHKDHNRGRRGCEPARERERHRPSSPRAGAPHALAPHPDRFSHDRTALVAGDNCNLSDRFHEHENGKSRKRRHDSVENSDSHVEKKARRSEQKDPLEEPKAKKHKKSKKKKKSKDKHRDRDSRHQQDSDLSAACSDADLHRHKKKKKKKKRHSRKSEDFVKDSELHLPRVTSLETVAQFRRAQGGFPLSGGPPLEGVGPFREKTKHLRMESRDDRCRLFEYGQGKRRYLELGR
# How it was run: (§1)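 In triplicate, 495 µg of HEK293T lysate per sample was incubated with fragment at 200 µM or vehicle for 3 h. Biotin-Ahx-Ub-VS was then added to 0.5 µM final for 1 h, and labelled DUBs were captured with NeutrAvidin, digested with LysC and trypsin, and measured by diaPASEF LC-MS/MS. Data are average log2 fragment/vehicle ratios by unpaired t-test from global-median-normalised Spectronaut label-free quantities, restricted to proteins with ≥2 unique peptides.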
# [2] = target: USP46 (UniProt P62068)
# Chain of USP46 (P62068 whole entry): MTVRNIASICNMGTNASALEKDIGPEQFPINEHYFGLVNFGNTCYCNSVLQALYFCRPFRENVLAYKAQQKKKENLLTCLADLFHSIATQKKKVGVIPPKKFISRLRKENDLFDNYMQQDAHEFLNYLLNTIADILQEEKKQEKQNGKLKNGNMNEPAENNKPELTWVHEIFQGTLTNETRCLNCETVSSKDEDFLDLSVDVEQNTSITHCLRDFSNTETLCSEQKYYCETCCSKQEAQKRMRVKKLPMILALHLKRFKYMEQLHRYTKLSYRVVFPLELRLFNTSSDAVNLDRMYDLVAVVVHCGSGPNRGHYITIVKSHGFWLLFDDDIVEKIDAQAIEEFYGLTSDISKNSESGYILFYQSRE
# How it was run: as §1
# [3] = target: T2, USP47 (UniProt Q96K76)
# T2 sequence (whole entry): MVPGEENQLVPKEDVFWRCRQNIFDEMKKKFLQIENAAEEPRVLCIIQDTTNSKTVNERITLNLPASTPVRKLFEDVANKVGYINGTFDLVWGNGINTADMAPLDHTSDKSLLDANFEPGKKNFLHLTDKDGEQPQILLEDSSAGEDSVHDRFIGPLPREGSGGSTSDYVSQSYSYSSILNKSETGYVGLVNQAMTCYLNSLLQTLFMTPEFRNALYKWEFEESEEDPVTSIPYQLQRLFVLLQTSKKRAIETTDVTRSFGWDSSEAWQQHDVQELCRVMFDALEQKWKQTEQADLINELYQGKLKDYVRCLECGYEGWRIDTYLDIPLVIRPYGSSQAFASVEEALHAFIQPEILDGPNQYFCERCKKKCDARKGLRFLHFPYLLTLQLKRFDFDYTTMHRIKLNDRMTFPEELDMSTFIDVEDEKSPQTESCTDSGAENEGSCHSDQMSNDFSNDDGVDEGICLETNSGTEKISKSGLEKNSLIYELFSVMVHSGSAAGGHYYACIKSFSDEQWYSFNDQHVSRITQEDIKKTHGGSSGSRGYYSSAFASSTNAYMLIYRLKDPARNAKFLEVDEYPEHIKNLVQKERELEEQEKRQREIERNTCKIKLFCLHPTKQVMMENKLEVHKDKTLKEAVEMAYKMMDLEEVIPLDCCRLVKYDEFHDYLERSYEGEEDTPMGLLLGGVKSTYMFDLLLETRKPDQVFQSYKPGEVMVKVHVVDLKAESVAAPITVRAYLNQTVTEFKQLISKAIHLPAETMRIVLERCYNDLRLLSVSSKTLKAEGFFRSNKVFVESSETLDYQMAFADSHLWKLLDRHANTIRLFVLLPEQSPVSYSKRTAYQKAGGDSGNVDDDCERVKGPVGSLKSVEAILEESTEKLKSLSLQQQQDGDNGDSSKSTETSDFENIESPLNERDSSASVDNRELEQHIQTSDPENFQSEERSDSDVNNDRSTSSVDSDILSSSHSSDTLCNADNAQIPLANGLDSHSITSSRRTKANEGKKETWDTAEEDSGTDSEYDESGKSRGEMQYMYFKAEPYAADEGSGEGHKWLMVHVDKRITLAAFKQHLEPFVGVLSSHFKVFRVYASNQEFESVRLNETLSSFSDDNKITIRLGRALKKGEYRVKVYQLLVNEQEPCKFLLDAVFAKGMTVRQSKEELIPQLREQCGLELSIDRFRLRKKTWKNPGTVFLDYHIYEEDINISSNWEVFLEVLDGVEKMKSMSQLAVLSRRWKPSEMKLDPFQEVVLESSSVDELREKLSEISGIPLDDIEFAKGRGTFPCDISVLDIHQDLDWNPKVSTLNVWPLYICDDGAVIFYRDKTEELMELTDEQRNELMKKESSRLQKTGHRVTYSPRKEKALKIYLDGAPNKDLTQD
# How it was run: as §1
# [4] = target: T3, USP48 (UniProt Q86UV5)
# T3 sequence (whole entry): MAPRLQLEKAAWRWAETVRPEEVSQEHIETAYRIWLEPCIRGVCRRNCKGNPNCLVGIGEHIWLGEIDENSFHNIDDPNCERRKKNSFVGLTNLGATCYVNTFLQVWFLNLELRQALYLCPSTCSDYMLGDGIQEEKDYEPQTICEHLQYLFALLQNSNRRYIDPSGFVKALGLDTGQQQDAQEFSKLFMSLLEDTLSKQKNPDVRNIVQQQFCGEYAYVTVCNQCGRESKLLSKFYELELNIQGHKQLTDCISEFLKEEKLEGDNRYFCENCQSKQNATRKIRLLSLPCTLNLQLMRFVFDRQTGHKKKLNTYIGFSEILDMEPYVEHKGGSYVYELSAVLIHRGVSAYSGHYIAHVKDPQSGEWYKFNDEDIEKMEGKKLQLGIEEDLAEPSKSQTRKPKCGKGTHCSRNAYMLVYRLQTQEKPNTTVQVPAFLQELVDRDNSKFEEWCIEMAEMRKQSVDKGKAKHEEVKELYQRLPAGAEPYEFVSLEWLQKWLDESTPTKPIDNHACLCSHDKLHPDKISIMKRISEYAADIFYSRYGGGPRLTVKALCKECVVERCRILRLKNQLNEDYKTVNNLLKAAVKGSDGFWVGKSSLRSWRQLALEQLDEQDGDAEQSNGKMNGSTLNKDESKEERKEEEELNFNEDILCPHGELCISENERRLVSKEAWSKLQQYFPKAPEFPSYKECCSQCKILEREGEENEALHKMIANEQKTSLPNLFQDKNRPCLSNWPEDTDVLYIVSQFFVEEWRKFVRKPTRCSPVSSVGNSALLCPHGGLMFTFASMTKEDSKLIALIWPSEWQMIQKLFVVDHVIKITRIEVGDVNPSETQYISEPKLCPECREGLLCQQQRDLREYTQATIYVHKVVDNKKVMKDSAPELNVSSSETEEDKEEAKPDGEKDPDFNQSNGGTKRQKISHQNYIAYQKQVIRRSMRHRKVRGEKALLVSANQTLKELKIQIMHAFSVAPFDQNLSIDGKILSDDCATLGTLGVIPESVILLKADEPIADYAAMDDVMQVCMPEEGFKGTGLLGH
# How it was run: as §1
# [5] = target: T4, USP5 (UniProt P45974)
# T4 sequence (whole entry): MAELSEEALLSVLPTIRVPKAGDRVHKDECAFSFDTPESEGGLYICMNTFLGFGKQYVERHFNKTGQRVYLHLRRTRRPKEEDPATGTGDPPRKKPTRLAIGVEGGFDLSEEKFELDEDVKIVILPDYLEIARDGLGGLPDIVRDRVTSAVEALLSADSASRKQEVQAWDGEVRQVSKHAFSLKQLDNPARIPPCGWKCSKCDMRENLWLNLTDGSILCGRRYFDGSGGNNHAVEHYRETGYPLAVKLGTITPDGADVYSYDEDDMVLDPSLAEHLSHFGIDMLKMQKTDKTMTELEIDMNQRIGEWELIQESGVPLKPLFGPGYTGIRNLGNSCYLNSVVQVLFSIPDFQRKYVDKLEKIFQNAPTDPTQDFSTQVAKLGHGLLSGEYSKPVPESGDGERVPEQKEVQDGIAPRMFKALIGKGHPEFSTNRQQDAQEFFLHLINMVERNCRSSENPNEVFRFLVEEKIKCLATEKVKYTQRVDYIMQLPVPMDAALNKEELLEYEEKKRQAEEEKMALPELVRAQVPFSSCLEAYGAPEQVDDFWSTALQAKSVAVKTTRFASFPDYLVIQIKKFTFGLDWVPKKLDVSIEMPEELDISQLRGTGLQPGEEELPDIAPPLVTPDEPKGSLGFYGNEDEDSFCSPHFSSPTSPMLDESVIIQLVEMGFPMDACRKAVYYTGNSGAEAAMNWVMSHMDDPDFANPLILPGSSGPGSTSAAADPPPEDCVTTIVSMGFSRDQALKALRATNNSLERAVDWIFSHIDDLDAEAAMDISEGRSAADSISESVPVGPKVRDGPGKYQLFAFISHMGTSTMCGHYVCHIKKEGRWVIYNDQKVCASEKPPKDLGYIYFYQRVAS
# How it was run: as §1
# [6] = target: USP54 (UniProt Q70EL1)
# Chain of USP54 (Q70EL1 whole entry): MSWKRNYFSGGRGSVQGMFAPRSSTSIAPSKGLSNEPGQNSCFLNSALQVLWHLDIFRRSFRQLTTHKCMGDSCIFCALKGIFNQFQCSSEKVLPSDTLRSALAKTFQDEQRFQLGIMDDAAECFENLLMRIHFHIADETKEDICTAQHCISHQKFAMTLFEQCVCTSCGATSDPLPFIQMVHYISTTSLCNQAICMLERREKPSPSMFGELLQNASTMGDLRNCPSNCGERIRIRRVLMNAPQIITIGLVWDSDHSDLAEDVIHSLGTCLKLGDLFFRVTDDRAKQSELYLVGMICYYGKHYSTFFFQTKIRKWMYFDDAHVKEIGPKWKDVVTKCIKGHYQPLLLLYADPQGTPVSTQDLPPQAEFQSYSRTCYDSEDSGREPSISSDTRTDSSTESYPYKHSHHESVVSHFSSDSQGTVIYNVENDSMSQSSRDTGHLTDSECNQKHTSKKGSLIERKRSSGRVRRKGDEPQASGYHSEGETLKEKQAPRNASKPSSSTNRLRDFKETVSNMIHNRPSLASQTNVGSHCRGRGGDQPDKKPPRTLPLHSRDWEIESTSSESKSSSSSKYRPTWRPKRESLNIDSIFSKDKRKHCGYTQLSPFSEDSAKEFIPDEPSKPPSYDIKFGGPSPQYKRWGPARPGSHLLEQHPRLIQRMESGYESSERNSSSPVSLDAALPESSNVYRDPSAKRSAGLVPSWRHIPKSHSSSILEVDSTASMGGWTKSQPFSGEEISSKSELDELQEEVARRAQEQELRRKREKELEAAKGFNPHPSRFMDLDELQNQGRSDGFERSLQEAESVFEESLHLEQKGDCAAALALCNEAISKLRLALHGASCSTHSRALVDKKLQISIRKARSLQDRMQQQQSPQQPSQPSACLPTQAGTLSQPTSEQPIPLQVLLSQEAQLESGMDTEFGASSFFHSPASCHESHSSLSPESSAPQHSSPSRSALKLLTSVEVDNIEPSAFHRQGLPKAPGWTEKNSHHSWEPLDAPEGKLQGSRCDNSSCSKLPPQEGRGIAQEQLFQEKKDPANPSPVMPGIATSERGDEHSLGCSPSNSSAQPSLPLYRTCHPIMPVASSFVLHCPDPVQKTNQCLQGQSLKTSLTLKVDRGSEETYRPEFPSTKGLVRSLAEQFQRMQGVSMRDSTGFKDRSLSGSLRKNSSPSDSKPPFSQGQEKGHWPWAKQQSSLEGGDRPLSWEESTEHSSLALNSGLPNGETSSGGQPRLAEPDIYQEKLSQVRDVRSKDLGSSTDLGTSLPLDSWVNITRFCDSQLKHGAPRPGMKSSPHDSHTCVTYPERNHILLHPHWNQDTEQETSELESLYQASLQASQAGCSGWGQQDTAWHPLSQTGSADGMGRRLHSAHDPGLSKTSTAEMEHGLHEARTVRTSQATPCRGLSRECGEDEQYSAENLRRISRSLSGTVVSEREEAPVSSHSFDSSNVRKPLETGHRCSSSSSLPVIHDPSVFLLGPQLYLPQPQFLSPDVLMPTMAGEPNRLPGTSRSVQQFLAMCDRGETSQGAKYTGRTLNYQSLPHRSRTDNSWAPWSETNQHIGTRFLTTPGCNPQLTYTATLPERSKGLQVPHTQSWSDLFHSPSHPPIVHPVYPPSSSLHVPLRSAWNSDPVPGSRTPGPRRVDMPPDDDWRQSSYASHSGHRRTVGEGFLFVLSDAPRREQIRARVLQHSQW
# How it was run: as §1
# [7] = target: USP7 (UniProt Q93009)
# Chain of USP7 (Q93009 whole entry, looked up): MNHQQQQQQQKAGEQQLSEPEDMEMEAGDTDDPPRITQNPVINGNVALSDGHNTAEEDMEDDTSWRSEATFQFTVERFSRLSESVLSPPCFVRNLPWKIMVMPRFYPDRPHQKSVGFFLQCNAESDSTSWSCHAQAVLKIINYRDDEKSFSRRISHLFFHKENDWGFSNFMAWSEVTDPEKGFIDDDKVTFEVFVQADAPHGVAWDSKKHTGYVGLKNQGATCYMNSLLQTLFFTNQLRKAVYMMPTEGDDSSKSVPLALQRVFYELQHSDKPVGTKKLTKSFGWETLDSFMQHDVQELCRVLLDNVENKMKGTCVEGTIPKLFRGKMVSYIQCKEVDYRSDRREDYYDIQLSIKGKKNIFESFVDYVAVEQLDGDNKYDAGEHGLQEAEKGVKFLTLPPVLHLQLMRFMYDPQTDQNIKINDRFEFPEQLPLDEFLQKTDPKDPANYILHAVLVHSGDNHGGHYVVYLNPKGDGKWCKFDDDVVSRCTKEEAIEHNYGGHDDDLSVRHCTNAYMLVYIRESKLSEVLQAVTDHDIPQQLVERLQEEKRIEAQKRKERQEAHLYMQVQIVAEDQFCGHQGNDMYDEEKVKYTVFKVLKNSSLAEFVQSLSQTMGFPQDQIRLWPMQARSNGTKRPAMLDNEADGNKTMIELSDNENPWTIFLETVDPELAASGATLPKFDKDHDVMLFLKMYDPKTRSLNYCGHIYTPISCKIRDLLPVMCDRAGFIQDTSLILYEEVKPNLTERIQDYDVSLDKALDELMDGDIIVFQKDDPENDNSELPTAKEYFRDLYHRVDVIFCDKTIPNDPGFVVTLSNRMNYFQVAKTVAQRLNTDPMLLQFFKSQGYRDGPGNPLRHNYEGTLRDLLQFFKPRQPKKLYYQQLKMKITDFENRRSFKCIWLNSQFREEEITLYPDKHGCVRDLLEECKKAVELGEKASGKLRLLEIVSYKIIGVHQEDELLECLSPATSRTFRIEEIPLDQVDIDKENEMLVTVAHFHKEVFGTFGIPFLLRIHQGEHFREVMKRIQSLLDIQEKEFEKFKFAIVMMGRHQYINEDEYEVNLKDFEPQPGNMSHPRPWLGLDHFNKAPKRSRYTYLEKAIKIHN
# How it was run: as §1
# [8] = target: T5, USP8 (UniProt P40818)
# T5 sequence (whole entry): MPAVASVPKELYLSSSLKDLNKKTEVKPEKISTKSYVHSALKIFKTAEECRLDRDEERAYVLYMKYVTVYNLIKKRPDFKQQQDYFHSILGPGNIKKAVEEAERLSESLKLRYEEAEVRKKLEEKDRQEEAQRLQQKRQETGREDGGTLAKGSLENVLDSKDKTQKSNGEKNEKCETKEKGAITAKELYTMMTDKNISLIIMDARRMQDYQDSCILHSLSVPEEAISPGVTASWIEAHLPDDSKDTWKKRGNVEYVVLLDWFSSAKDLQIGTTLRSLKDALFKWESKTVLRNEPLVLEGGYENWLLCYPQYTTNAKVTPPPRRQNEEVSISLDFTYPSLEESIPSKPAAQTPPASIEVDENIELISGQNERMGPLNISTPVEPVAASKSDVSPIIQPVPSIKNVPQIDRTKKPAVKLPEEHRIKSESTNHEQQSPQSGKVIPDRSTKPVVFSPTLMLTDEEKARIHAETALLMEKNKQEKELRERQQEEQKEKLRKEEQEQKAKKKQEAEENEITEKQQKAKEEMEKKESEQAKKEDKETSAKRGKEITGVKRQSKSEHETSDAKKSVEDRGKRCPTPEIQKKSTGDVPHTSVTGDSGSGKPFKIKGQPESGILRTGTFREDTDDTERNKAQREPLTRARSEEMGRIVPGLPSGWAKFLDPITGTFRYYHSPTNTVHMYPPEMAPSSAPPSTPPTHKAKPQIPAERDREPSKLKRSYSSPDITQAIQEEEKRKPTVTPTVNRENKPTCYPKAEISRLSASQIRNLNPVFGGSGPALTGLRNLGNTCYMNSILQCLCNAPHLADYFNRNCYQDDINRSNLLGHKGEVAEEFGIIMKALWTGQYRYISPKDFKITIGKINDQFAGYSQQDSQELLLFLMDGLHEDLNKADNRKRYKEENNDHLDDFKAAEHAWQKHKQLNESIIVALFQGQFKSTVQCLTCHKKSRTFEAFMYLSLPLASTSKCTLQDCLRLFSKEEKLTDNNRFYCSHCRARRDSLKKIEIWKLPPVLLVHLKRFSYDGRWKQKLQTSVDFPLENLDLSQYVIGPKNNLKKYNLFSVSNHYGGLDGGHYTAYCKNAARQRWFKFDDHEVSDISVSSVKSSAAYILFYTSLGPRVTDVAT
# How it was run: as §1
smiles,measurement,setting,value
Cc1noc(C)c1CNC(=O)CCl,log2 ratio of Biotin-Ahx-Ub-VS probe labelling,[1],0.262
same,log2 ratio of Biotin-Ahx-Ub-VS probe labelling,[2],-0.347
same,log2 ratio of Biotin-Ahx-Ub-VS probe labelling,[3],0.0132
same,log2 ratio of Biotin-Ahx-Ub-VS probe labelling,[4],-0.547
same,log2 ratio of Biotin-Ahx-Ub-VS probe labelling,[5],-0.403
same,log2 ratio of Biotin-Ahx-Ub-VS probe labelling,[6],1.07
same,log2 ratio of Biotin-Ahx-Ub-VS probe labelling,[7],-0.406
same,log2 ratio of Biotin-Ahx-Ub-VS probe labelling,[8],-1.2 (active)
